The record followed here is PubChem BioAssay AID743325 (National Center for Advancing Translational Sciences (NCATS), 2014).

Structures are written as SMILES. The source made the active and inactive calls. The call rests on the fitted dose curve. Numbered stars: 1 amine (or outer) side, 2 acyl side, 3 side chain; on linkers, the order of the positions; unused ones are H or OH. Bridge positions count the residues as written; N and C are the ends. Square brackets hold non-standard residues; d marks the D form. Peptide text beside a SMILES is read from it. I, II: the chains in the order shown. Actinocin(9to1) = Cc1c2oc3c(C)ccc(C(=O)[*:1])c3nc-2c(C(=O)[*:2])c(N)c1=O; NMeV = CN[CH](C(=O)O)C(C)C; Sar = CNCC(=O)O

A short description of this assay: qHTS profiling of Chloroquine Analogs as inhibitors of Plasmodium falciparum (3D7) proliferation. The note with it: activity change, negative = inhibition: at 28.7 µM (top of the series) unless noted. The source says:
Plasmodium falciparum is a virulent malarial parasite that kills 1-2 million people worldwide each year. Transmitted by mosquitoes, the sporozoite form of the parasite enters the blood stream to infect hepatocytes, where they become merozoites that infect red blood cells (erythrocytes). Within erythrocytes, merozoites begin a […] cycle of growth and division, after which the parasite is released to infect new red blood cells. Gametocytes, which form within erythrocytes as well, circulate in the bloodstream and are ingested by the mosquito, thereby completing the life cycle. To profile malarial isolates for differential chemical responses and to identify inhibitors of malarial growth, an assay that measures P. falciparum growth and replication within erythrocytes was employed. This assay uses a DNA binding fluorescent dye (SYBR Green) to detect parasite DNA following cell lysis. Because mature erythrocytes lack DNA, only Plasmodium-derived DNA is detected.
The SYBR Green viability assay was adapted from a method described previously (Plouffe et al., 2008). For screening 3 ul culture medium was dispensed into 1536 well black clear bottom plates (Aurora Biotechnologies) using a Multidrop Combi (Thermo Fisher Scientific Inc.), 23 nL compounds in DMSO were added by a pin tool (Kalypsys), and 5 ul of erythrocytes infected with P. falciparum (0.3% parasitemia, 2.5% hematocrit final concentration) were added. The plates were incubated at 37 C in a humidified incubator in 5% CO2 for 72 h, and 2 ul lysis buffer (20 mM Tris HCl, 10 mM EDTA, 0.16% saponin, 1.6% triton X, 10X SYBR Green I supplied as 10,000X […] by Invitrogen) was added to each well. The plates were mixed for 25 sec with gentle shaking and incubated overnight at room temperature in the dark. The following morning, fluorescence intensity at 485(14) nm excitation and 535(25) nm emission wavelengths was measured on an EnVision (Perkin Elmer) plate reader. Plate reads were normalized relative to the control inhibitor (0.29 uM artemisinin) and vehicle (DMSO) wells present on each plate and then corrected by an algorithm using vehicle-only control plates at the beginning and end of the compound plate stack.
Turning to `NC(=NCc1ccccc1)NC(=O)c1nc(Cl)c(N)nc1N`, the activity change, negative = inhibition is -99.4%.
Turning to `CCOc1ccccc1O[C@H](c1ccccc1)[C@H]1CNCCO1`, the Potency entry is “inactive”.
On to `COc1ccc2nc3cc(Cl)ccc3c(Nc3cc(CN4CCCC4)c(O)c(CN4CCCC4)c3)c2n1`, for which the activity change, negative = inhibition is -101%.
Consider `CCCCN(CCCC)CC(O)c1cc(Cl)cc2c1-c1ccc(Cl)cc1C2=Cc1ccc(Cl)cc1` (stereo not given), for which the activity change, negative = inhibition was -97.1%.
With `Cc1nc2c(C#N)cccc2n1-c1ccc(C(=O)NC2CC2)s1`, the activity change, negative = inhibition was -100%.
In the case of `O=C(O)c1cn(C2CC2)c2cc(N3CCNCC3)c(F)cc2c1=O`, the Potency result was “inactive”.
The same measure, in the same setting: then `CN1C[C@H](C(=O)N[C@]2(C)O[C@@]3(O)[C@@H]4CCCN4C(=O)[C@H](Cc4ccccc4)N3C2=O)C[C@@H]2c3cccc4[nH]cc(c34)C[C@H]21`, with 530 nM (active).
Take `CC(C)N=C(N)N=C(N)Nc1ccc(Cl)cc1`: the Potency was 26.6 nM (active).
For `CCc1ccc(OCc2ccccc2C(=O)Nc2ccc3nc(C)cc(N)c3c2)cc1`, the activity change, negative = inhibition was -101%.
As for `CCCCCCCCCCOc1cc2c(=O)c(C(=O)OCC)c[nH]c2cc1OCC`, the Potency entry is “inactive”.
Same read-out and setting: then `Oc1cc(Cl)ccc1Oc1ccc(Cl)cc1Cl`, with 1880 nM (active); and `Cc1cccc(C)c1NC(=O)C(C)N` (stereo not given), with “inactive”.
In the case of `C=C[C@@H]1CN2CCC1C[C@@H]2C(O)c1ccnc2ccc(OC)cc12` (stereo not given in full), the activity change, negative = inhibition is -97.6%.
With `C[C@H]1Cc2c([nH]c3cc(Cl)c(F)cc23)[C@@]2(N1)C(=O)Nc1ccc(Cl)cc12`, the activity change, negative = inhibition is -101%.
`CC1=CC(=O)c2ccccc2C1=O`: the Potency result is “inactive”.
Take `C[C@@H]1Cc2c([nH]c3cc(Cl)c(F)cc23)[C@]2(N1)C(=O)Nc1ccc(Cl)cc12`: the activity change, negative = inhibition was -101%.
The same measure, in the same setting: then `CNCCC(Oc1ccccc1OC)c1ccccc1` (stereo not given), with -93.6%; and `C[C@H]1[C@@H](OC(=O)CCC(=O)O)O[C@@H]2OC3(C)CC[C@H]4[C@H](C)CC[C@@H]1[C@@]24OO3`, with -101%.
In the case of `CC(C)(C)c1cc(O)c(CN)c(C(C)(C)C)c1`, the Potency was 168 nM (active).
The same measure, in the same setting: as for `COc1cc(C=CC(=O)CC(=O)C=Cc2ccc(O)c(OC)c2)ccc1O`, the figure is 8410 nM (active); as for `Cc1c2oc3c(C)ccc(C(=O)NC4C(=O)NC(C(C)C)C(=O)N5CCCC5C(=O)N(C)CC(=O)N(C)C(C(C)C)C(=O)OC4C)c3nc-2c(C(=O)NC2C(=O)NC(C(C)C)C(=O)N3CCCC3C(=O)N(C)CC(=O)N(C)C(C(C)C)C(=O)OC2C)c(N)c1=O` (stereo not given) (I: TVP[Sar][NMeV] / II: TVP[Sar][NMeV]; ester I:1-I:C, II:1-II:C; linker I:N-II:N via Actinocin(9to1); configuration not given here), 2.1 nM (active).
As for `Cc1cccc(C)c1OCC(N)C(C)C` (stereo not given), the activity change, negative = inhibition was -97.7%.
Turning to `CCc1nc(N)nc(N)c1-c1ccc(Cl)cc1`, the activity change, negative = inhibition is -98.9%.
Regarding `CN(C)CC/C=C1\c2ccccc2COc2ccccc21`, the Potency was 2020 nM (active).
`C#C[C@]1(O)CC[C@@H]2[C@H]3CCC4=CC(=O)CC[C@H]4[C@H]3C(=C)C[C@@]21CC`: the Potency entry was “inactive”.
In the case of `COc1ncnc(NS(=O)(=O)c2ccc(N)cc2)c1OC`, the Potency was 1500 nM (active).
`C/C(=C\c1csc(C)n1)[C@@H]1C[C@@H]2O[C@]2(C)CCC[C@H](C)[C@H](O)[C@@H](C)C(=O)C(C)(C)[C@@H](O)CC(=O)O1`: the Potency entry was “inactive”.
The same measure, in the same setting: as for `CC(CNC1CCCCC1)OC(=O)c1ccccc1` (stereo not given), the entry is “inactive”.
Consider `CN1CC[C@H](CN2c3ccccc3Sc3ccccc32)C1`, for which the Potency entry is “inactive”.
With `COc1cccc(CCc2ccccc2OCC(CN(C)C)OC(=O)CCC(=O)O)c1` (stereo not given), the Potency is 2980 nM (active).
Still for that read-out and setting: as for `CCCCN(CCCC)CCC(O)c1cc2c(Cl)cc(Cl)cc2c2cc(C(F)(F)F)ccc12` (stereo not given), the figure is 5.1 nM (active).
For the compound `Cc1cccc(C)c1OCC(=O)N[C@@H](Cc1ccccc1)[C@@H](O)C[C@H](Cc1ccccc1)NC(=O)[C@H](C(C)C)N1CCCNC1=O`, the activity change, negative = inhibition is -99.8%.
With `C[C@@H]1[C@@H](C(=O)C[C@H]2O[C@@H]3O[C@]4(C)CC[C@@H]5[C@H](C)CC[C@@H]([C@H]2C)[C@@]35OO4)O[C@@H]2O[C@]3(C)CC[C@H]4[C@H](C)CC[C@@H]1[C@@]24OO3`, the Potency was 1.7 nM (active).
As to `CN(C)c1ccc2nc3ccc(=[N+](C)C)cc-3sc2c1`, the Potency is 4.3 nM (active).
Take `CC(=O)N(O)CCCP(=O)(O)O`: the Potency was 266 nM (active).
Still for that read-out and setting: as for `C=Cc1c(C)c2cc3nc(cc4[nH]c(cc5nc(cc1[nH]2)C(C)=C5CCC(=O)OC)c(CCC(=O)O)c4C)[C@@]1(C)C3=CC=C(C(=O)OC)[C@H]1C(=O)OC`, the entry is “inactive”.
With `CN1CCN(CCCN2c3ccccc3Sc3ccc(S(=O)(=O)N(C)C)cc32)CC1`, the Potency was 716 nM (active).
For the compound `C[C@@H]1CC[C@H]2[C@@H](C)C(=O)O[C@@H]3OC4(C)CC[C@@H]1C32OO4` (stereo not given in full), the activity change, negative = inhibition is -99.4% [at 57.5 µM].
Still for that read-out and setting: as for `C=C[C@@H]1CN2CC[C@@H]1C[C@H]2[C@H](O)c1ccnc2ccc(OC)cc12`, the figure is -98.6%.
Consider `COc1cc2c(cc1C(F)(F)F)N(C(=O)Nc1cc(F)cc(-c3cccnc3)c1)CC2`, for which the Potency is 3760 nM (active).
